Measurements from the supplement of paper PMC12819154, “High-throughput peptide-centric local stability assay extends protein–ligand identification to membrane proteins, tissues and bacteria” (Nature Structural & Molecular Biology, 2025).

compound: Nc1ncnc2c1ncn2[C@@H]1O[C@H](COP(=O)(O)OP(=O)(O)OP(=O)(O)O)[C@@H](O)[C@H]1O [adenosine 5'-triphosphate]; assay: log2 fold change of tryptic peptide abundance, ligand vs vehicle (limited proteolysis) (log2 ratio); higher = more trypsin-susceptible (destabilized); conditions: ligand concentration: 5 mM; sample: E. coli desalted lysate; replicate design: treated before aliquoting
Experimental: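 HT-PELSA: desalted E. coli K-12 BW25113 lysate (with 12 mM MgCl2) incubated with 5 mM ATP (pH 7) or water for 30 min at 25 C, then a 4 min trypsin pulse at 22 C. Peptides were quantified by DIA-MS (4 replicates). Value is the peptide log2 fold change (treated/control); negative = stabilized. Scale: negative = ligand-stabilized region.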
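Further: lysate desalted by size exclusion to strip endogenous ATP, peptide intensities built from DIA-NN precursor signals, and peptides missing any value discarded before comparison.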

Sequence of UniProt P08400 (P08400 whole entry): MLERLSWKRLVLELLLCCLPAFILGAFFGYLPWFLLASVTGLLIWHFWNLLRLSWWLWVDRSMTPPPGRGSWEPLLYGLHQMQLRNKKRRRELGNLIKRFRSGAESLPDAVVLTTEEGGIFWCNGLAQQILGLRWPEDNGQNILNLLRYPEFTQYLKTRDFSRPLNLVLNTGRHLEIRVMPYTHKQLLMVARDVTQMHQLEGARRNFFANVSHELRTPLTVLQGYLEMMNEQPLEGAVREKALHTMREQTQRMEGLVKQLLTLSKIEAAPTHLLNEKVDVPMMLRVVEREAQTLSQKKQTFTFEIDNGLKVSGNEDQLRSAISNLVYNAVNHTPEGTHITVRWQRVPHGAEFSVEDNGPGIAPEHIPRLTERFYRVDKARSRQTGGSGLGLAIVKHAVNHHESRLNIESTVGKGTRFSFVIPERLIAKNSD
Sequence of UniProt P77756 (P77756 whole entry): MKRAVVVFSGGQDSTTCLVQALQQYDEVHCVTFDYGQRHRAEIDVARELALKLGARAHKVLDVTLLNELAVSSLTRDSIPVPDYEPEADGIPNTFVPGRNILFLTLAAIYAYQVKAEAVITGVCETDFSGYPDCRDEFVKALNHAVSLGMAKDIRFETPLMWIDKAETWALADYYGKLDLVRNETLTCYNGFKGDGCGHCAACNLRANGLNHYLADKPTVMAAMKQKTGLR
Sequence of UniProt P43329 (P43329 whole entry): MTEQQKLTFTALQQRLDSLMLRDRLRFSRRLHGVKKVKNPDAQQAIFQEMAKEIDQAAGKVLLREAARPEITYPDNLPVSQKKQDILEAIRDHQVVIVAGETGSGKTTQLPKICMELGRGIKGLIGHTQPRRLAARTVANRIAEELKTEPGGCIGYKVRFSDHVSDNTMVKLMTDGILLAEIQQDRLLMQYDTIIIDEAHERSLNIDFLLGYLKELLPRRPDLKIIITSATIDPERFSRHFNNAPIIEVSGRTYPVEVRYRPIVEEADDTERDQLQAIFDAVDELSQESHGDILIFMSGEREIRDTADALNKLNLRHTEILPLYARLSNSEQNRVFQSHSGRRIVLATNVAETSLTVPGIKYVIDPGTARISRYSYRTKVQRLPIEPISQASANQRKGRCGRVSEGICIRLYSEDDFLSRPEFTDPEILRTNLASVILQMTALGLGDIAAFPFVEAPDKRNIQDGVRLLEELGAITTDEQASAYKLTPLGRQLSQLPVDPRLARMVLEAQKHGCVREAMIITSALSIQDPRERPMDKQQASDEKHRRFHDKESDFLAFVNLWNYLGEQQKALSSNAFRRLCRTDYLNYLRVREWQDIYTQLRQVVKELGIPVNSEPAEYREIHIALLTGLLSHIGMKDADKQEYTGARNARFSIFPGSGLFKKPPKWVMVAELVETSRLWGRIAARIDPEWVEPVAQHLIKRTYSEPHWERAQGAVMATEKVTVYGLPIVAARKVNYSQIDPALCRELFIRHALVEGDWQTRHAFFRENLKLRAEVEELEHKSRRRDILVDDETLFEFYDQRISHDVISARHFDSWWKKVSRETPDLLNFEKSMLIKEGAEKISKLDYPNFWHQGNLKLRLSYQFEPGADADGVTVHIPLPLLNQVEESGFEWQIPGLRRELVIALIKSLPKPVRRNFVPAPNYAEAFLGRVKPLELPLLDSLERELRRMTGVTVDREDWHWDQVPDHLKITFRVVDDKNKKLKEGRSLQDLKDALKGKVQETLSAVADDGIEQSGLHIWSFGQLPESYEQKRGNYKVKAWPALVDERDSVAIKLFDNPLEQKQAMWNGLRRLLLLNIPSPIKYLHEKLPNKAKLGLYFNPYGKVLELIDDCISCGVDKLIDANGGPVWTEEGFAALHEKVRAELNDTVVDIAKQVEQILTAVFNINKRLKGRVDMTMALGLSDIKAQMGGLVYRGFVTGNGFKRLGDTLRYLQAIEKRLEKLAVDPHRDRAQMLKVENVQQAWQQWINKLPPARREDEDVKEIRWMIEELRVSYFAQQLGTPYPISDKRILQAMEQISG
Sequence of UniProt P0AEC3 (P0AEC3 whole entry): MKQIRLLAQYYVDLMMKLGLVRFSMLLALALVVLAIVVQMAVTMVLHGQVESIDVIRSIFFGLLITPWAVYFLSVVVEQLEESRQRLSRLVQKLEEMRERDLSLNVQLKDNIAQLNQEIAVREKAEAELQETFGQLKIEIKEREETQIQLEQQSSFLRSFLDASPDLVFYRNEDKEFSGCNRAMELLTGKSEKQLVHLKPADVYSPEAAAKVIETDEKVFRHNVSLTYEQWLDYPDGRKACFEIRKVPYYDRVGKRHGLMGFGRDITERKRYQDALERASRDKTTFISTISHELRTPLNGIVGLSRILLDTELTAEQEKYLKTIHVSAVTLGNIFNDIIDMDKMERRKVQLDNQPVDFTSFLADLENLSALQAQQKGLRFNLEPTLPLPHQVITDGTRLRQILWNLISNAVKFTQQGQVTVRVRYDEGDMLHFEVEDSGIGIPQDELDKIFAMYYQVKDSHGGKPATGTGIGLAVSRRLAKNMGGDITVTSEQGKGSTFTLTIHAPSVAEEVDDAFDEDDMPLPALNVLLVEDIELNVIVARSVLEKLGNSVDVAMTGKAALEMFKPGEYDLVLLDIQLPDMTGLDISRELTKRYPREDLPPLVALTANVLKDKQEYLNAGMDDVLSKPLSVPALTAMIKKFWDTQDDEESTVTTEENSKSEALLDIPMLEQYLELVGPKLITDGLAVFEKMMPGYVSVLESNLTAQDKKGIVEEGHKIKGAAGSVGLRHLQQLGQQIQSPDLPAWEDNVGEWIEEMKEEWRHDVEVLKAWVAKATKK
Sequence of UniProt P39829 (P39829 whole entry): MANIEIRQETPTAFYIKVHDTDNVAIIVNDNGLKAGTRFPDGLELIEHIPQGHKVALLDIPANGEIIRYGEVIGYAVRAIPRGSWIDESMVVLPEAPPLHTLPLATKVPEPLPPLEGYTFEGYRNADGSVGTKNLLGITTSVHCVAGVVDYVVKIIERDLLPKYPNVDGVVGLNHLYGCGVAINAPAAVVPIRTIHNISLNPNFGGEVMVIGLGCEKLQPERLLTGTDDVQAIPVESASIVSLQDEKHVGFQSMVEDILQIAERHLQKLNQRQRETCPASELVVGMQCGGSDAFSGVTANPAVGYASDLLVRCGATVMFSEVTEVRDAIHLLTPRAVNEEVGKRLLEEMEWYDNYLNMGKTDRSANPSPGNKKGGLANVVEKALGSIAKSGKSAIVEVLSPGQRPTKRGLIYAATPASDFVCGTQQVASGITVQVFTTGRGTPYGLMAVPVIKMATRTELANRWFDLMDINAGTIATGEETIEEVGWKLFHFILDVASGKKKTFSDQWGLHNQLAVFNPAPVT
Sequence of UniProt P21693 (P21693 whole entry): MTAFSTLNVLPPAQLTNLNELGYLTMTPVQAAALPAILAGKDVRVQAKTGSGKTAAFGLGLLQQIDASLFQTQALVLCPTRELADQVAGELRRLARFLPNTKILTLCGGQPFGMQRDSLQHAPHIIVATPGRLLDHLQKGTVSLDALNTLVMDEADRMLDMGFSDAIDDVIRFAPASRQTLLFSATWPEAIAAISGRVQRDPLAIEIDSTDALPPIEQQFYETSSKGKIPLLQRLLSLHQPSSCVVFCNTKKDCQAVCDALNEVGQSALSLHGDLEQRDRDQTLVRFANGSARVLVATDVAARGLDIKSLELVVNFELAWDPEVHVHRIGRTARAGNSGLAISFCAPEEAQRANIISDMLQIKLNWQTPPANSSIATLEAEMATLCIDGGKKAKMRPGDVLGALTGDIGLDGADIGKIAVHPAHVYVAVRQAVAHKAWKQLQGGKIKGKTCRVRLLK
Sequence of UniProt P76558 (P76558 whole entry): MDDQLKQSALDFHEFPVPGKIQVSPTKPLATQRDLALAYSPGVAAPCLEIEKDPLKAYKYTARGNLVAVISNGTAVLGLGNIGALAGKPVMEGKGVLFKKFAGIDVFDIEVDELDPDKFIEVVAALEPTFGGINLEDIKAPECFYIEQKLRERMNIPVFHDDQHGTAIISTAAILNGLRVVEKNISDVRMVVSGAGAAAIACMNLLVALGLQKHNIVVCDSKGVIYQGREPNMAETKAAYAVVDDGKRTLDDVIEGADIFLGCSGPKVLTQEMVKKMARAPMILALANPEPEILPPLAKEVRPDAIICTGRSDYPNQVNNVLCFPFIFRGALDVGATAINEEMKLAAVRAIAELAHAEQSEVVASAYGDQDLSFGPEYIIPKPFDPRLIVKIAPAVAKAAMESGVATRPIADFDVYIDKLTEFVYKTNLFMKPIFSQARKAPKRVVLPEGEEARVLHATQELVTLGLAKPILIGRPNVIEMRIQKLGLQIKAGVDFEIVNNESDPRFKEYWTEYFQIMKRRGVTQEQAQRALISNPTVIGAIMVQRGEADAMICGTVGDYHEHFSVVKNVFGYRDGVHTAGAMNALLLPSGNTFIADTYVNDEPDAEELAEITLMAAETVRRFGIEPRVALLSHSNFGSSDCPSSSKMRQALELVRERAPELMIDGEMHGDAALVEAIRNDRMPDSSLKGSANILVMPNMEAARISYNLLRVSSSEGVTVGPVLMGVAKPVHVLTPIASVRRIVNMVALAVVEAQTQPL

Going from “UniProt P04968 (peptide sequence: EALLAVTIPEEK, peptide start residue: 338)” to “UniProt P76257 (peptide sequence: GQPLVVEAGTGTGK, peptide start residue: 38)”, the log2 fold change falls from 0.397 to -0.82.

First: UniProt P27830 (peptide sequence: ASSDHLVR, peptide start residue: 172)
Second: UniProt P45568 (peptide sequence: ESLVTCGR, peptide start residue: 126)
Sequence (P45568 whole entry): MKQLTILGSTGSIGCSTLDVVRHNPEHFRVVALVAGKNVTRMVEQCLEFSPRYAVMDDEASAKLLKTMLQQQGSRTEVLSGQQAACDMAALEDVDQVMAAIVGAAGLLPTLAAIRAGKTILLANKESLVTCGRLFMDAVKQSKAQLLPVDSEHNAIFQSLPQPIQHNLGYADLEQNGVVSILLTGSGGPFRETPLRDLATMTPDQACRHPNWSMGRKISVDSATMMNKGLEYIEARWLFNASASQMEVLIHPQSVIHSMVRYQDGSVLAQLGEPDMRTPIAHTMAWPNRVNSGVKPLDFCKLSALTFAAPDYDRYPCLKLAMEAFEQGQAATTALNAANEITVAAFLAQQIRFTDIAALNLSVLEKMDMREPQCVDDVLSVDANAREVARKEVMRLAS
The log2 fold change of the first is lower: -0.668 for the first, 0.779 for the second.

First: UniProt P77739 (peptide sequence: IGWQLELAAEK, peptide start residue: 152)
Second: UniProt P00350 (peptide sequence: RIDKEGVFHTEWLD, peptide start residue: 455)
The log2 fold change of the first is lower: -0.651 for the first, -0.396 for the second.

“UniProt P25894 (peptide sequence: QRGISPAGLATSFEK, peptide start residue: 202)” and “UniProt P25748 (peptide sequence: IGYLSSSHGIEDDAMRK, peptide start residue: 179)” are within 0.2 log units of each other in log2 fold change: 0.934 for the first, 0.977 for the second.

Going from “UniProt P21693 (peptide sequence: ELADQVAGELRR, peptide start residue: 82)” to “UniProt P08400 (peptide sequence: FSFVIPER, peptide start residue: 417)”, the log2 fold change rises from -1.53 to 2.08.

“UniProt P27848 (peptide sequence: GHALEAVAK, peptide start residue: 192)” and “UniProt P76558 (peptide sequence: TNLFMKPIFSQAR, peptide start residue: 427)” are within 0.2 log units of each other in log2 fold change: 0.631 for the first, 0.538 for the second.

First: UniProt P25740 (peptide sequence: HYAAFER, peptide start residue: 123)
Second: UniProt P08192 (peptide sequence: FQIVSESPR, peptide start residue: 290)
The log2 fold change of the first is higher: -0.355 for the first, -0.913 for the second.

Compared with “UniProt P21514 (peptide sequence: NPIPVTPEAR, peptide start residue: 237)”, “UniProt P0AEK2 (peptide sequence: ALSDDQRAGILAQVPAGR, peptide start residue: 191)” is higher in log2 fold change: -2.06 for the first, 0.83 for the second.

“UniProt P39829 (peptide sequence: SANPSPGNKK, peptide start residue: 364)” and “UniProt P77536 (peptide sequence: MVDELGHWEEWRDR, peptide start residue: 41)” are within 0.2 log units of each other in log2 fold change: -0.412 for the first, -0.517 for the second.

Compared with “UniProt P0CB39 (peptide sequence: QYYMNQQR, peptide start residue: 350)”, “UniProt P16676 (peptide sequence: LYNGDER, peptide start residue: 345)” is higher in log2 fold change: -0.737 for the first, 0.414 for the second.

“UniProt Q46802 (peptide sequence: GAFTGASANGK, peptide start residue: 347)” and “UniProt P32157 (peptide sequence: YPVDVYTGK, peptide start residue: 3)” are within 0.2 log units of each other in log2 fold change: -0.841 for the first, -0.765 for the second.

Going from “UniProt P77316 (peptide sequence: HGDIFGHEFMGEVVETGKDVK, peptide start residue: 54)” to “UniProt P43329 (peptide sequence: IAEELKTEPGGCIGYK, peptide start residue: 142)”, the log2 fold change falls from -0.836 to -2.41.

Going from “UniProt P77756 (peptide sequence: HRAEIDVAR, peptide start residue: 39)” to “UniProt P33667 (peptide sequence: MIGSNHLPECLR, peptide start residue: 220)”, the log2 fold change rises from -2.3 to 0.32.

Going from “UniProt P75957 (peptide sequence: KKPAEINSR, peptide start residue: 117)” to “UniProt P0AEC3 (peptide sequence: FTQQGQVTVR, peptide start residue: 413)”, the log2 fold change falls from -1.5 to -2.53.
